This passage reports growth inhibition results from PubChem BioAssay (NCI).

Structures are written as SMILES. The panel holds about 79,000 compounds, 15% with a hit somewhere; the sample as a whole holds those more often. Values without a mark were called inactive. Calls of active or inactive are those of the source. Rule as the data show it: active = growth inhibition above about 70%; inactive = the rest.

Experiment [1] can be described thus: NCI Yeast Anticancer Drug Screen. Data for the rad50 strain (AID 155).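 Also: 0% = growth of vehicle-only cultures of the same strain.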 Conditions: S. cerevisiae rad50 strain growth inhibition, active compounds read high. The gist of the method: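 Inhibition values express reduced yeast growth in compound-treated cultures relative to vehicle-treated controls.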
Experiment [2] can be described thus: NCI Yeast Anticancer Drug Screen. Data for the mec2-1 strain (AID 157). Conditions: S. cerevisiae mec2-1 strain, active compounds read high. Put shortly: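 Growth inhibition is read against vehicle-treated controls after compound exposure of the mec2-1 yeast strain, which is defective in DNA damage repair or cell cycle control.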
Experiment [3] is described as follows: NCI Yeast Anticancer Drug Screen. Data for the sgs1 mgt1 strain (AID 161).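 Also: 0% = growth of cultures given vehicle only.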 Conditions: S. cerevisiae sgs1 mgt1 strain, active compounds read high. Put shortly:
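Compounds are added to genetically altered yeast, and growth is compared with cultures given vehicle alone to give percent inhibition.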

The nature of experiment [4]: NCI Yeast Anticancer Drug Screen. Data for the cln2 rad14 strain (AID 165).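 Also: 0% = growth equal to vehicle treated cultures.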 Conditions: S. cerevisiae cln2 rad14 strain, active compounds read high. Put shortly: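 Growth inhibition, relative to vehicle-treated controls, is the read-out. The test organism is a yeast strain with defined genetic alterations, cln2 rad14.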
The nature of experiment [5]: NCI Yeast Anticancer Drug Screen. Data for the bub3 strain (AID 167). Conditions: S. cerevisiae bub3 mutant strain, active compounds read high. Put shortly: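 Steps: expose the mutant yeast strain to compound; grow alongside vehicle-treated cultures; measure growth; express inhibition against the vehicle cultures.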
Experiment [6] can be described thus: NCI Yeast Anticancer Drug Screen. Data for the mlh1 rad18 strain (AID 175). Conditions: S. cerevisiae mlh1 rad18 strain growth inhibition, active compounds read high. Put shortly: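 Cells of a genetically altered yeast strain, deficient in DNA damage repair, were treated with compound. Their growth was then compared with that of vehicle-treated cultures to give inhibition.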

[7] abbreviates: at 5.0 µM (retest, dose inferred, filed as 0.5).
[8] abbreviates: at 50.0 µM (retest, dose inferred, filed as 5.0).

Regarding `CCCC1CCCC1(CC(=O)c1ccccc1)C(=O)O` (stereo not given), the growth inhibition in experiment [1] (setting [7]) was 21%; in experiment [1] (setting [8]), 52%; in experiment [1] (at 50.0 µM), 70.3% (active); in experiment [2] (setting [7]), 19%; in experiment [2] (setting [8]) it was 46%; in experiment [2] (at 50.0 µM) it was 64.8%. Further, the growth inhibition is 25% in experiment [3] (setting [7]); 47% in experiment [3] (setting [8]); 81.7% (active) in experiment [3] (at 50.0 µM); 24% in experiment [4] (setting [7]); 54% in experiment [4] (setting [8]); 82.3% (active) in experiment [4] (at 50.0 µM). The growth inhibition in experiment [5] (setting [7]) is 63%; in experiment [5] (setting [8]), 76% (active); in experiment [5] (at 50.0 µM), 90.2% (active); in experiment [6] (setting [7]), 47%; in experiment [6] (setting [8]), 72% (active); in experiment [6] (at 50.0 µM) it was 82.5% (active).
With `c1ccc(C2CC(c3ccc4ccccc4c3)=Nc3ccccc3S2)cc1` (stereo not given), the growth inhibition is 0% in experiment [1] (setting [7]); 40% in experiment [1] (setting [8]); 76.8% (active) in experiment [1] (at 50.0 µM); -4% in experiment [2] (setting [7]); 72% (active) in experiment [2] (setting [8]); 50.6% in experiment [2] (at 50.0 µM). The growth inhibition in experiment [3] (setting [7]) was 8%; in experiment [3] (setting [8]) it was 78% (active); in experiment [3] (at 50.0 µM) it was 80.8% (active); in experiment [4] (setting [7]) it was -11%; in experiment [4] (setting [8]), 19%; in experiment [4] (at 50.0 µM) it was 69.5%. For the same compound, the growth inhibition in experiment [5] (setting [7]) was 21%; in experiment [5] (setting [8]), 91% (active); in experiment [5] (at 50.0 µM) it was 96.5% (active); in experiment [6] (setting [7]), 3%; in experiment [6] (setting [8]), 76% (active); in experiment [6] (at 50.0 µM), 88.1% (active).
As to `Clc1ccc(C(CCc2ccc(Br)cc2)Cn2ccnc2)c(Cl)c1` (stereo not given), the growth inhibition is 94% (active) in experiment [1] (setting [7]); 99% (active) in experiment [1] (setting [8]); 99.4% (active) in experiment [1] (at 50.0 µM); 82% (active) in experiment [2] (setting [7]); 99% (active) in experiment [2] (setting [8]); 99.5% (active) in experiment [2] (at 50.0 µM). Further, the growth inhibition in experiment [3] (setting [7]) was 87% (active); in experiment [3] (setting [8]) it was 99% (active); in experiment [3] (at 50.0 µM) it was 59.7%; in experiment [4] (setting [7]) it was 72% (active); in experiment [4] (setting [8]), 99% (active); in experiment [4] (at 50.0 µM), 99.5% (active). In addition, the growth inhibition in experiment [5] (setting [7]) is 91% (active); in experiment [5] (setting [8]), 99% (active); in experiment [5] (at 50.0 µM) it was 99.2% (active); in experiment [6] (setting [7]), 71% (active); in experiment [6] (setting [8]), 98% (active); in experiment [6] (at 50.0 µM), 99.5% (active).
`FC(F)(F)c1ccccc1NC(=S)SCc1ccc(Cl)cc1`: the growth inhibition in experiment [1] (setting [7]) is 3%; in experiment [1] (setting [8]), 53%; in experiment [1] (at 50.0 µM), 97% (active); in experiment [2] (setting [7]) it was -2%; in experiment [2] (setting [8]), 95% (active); in experiment [2] (at 50.0 µM), 97.2% (active). Further, the growth inhibition is 1% in experiment [3] (setting [7]); 94% (active) in experiment [3] (setting [8]); 99.2% (active) in experiment [3] (at 50.0 µM); -3% in experiment [4] (setting [7]); 69% in experiment [4] (setting [8]); 98.5% (active) in experiment [4] (at 50.0 µM). Besides, the growth inhibition is 14% in experiment [5] (setting [7]); 90% (active) in experiment [5] (setting [8]); 97.4% (active) in experiment [5] (at 50.0 µM); -3% in experiment [6] (setting [7]); 83% (active) in experiment [6] (setting [8]); 99.2% (active) in experiment [6] (at 50.0 µM).
As for `CC(=O)c1c(-c2ccco2)c(C#N)c(=S)n(C2OC(CO)C(O)C(O)C2O)c1-c1ccccc1` (stereo not given), the growth inhibition in experiment [1] (setting [7]) was -9%; in experiment [1] (setting [8]) it was 12%; in experiment [1] (at 50.0 µM), 32.9%; in experiment [2] (setting [7]), -4%; in experiment [2] (setting [8]), 17%; in experiment [2] (at 50.0 µM), 49.6%. The growth inhibition in experiment [3] (setting [7]) is 0%; in experiment [3] (setting [8]), 44%; in experiment [3] (at 50.0 µM) it was 58.5%; in experiment [4] (setting [7]) it was 14%; in experiment [4] (setting [8]), 28%; in experiment [4] (at 50.0 µM), 35.2%. Further, the growth inhibition in experiment [5] (setting [7]) was 8%; in experiment [5] (setting [8]), 20%; in experiment [5] (at 50.0 µM), 50.8%; in experiment [6] (setting [7]) it was -25%; in experiment [6] (setting [8]), 45%; in experiment [6] (at 50.0 µM), 62.6%.
On to `CCC#CC(O)(C(=O)OCC)C1CCCC1` (stereo not given), for which the growth inhibition is -148% in experiment [1] (setting [7]); -161% in experiment [1] (setting [8]); -1.05% in experiment [1] (at 50.0 µM); -50% in experiment [2] (setting [7]); -51% in experiment [2] (setting [8]); 13.5% in experiment [2] (at 50.0 µM). Besides, the growth inhibition in experiment [3] (setting [7]) was -59%; in experiment [3] (setting [8]), -64%; in experiment [3] (at 50.0 µM) it was -0.35%; in experiment [4] (setting [7]), -57%; in experiment [4] (setting [8]), -59%; in experiment [4] (at 50.0 µM), 33.5%. Also, the growth inhibition in experiment [5] (setting [7]) is -67%; in experiment [5] (setting [8]), -85%; in experiment [5] (at 50.0 µM), 18.4%; in experiment [6] (setting [7]), -115%; in experiment [6] (setting [8]) it was -115%; in experiment [6] (at 50.0 µM) it was 7.9%.
`CCCC/C=C(/CCCNCCCC)[Si](C)(C)C`: the growth inhibition is 70% (active) in experiment [1] (setting [7]); 97% (active) in experiment [1] (setting [8]); 91.8% (active) in experiment [1] (at 50.0 µM); 72% (active) in experiment [2] (setting [7]); 99% (active) in experiment [2] (setting [8]); 93.7% (active) in experiment [2] (at 50.0 µM). Further, the growth inhibition was 90% (active) in experiment [3] (setting [7]); 99% (active) in experiment [3] (setting [8]); 94.2% (active) in experiment [3] (at 50.0 µM); 73% (active) in experiment [4] (setting [7]); 98% (active) in experiment [4] (setting [8]); 92.8% (active) in experiment [4] (at 50.0 µM). In addition, the growth inhibition in experiment [5] (setting [7]) was 90% (active); in experiment [5] (setting [8]), 99% (active); in experiment [5] (at 50.0 µM), 92.7% (active); in experiment [6] (setting [7]), 91% (active); in experiment [6] (setting [8]) it was 98% (active); in experiment [6] (at 50.0 µM) it was 91.9% (active).
In the case of `CCCCCCCCCCCCCCCC1(OC)C[N+](C)(C)CCO1` (stereo not given), the growth inhibition was 99% (active) in experiment [1] (setting [7]); 99% (active) in experiment [1] (setting [8]); 99.5% (active) in experiment [1] (at 50.0 µM); 100% (active) in experiment [2] (setting [7]); 100% (active) in experiment [2] (setting [8]); 99.7% (active) in experiment [2] (at 50.0 µM). In addition, the growth inhibition in experiment [3] (setting [7]) was 99% (active); in experiment [3] (setting [8]), 100% (active); in experiment [3] (at 50.0 µM), 99.7% (active); in experiment [4] (setting [7]) it was 100% (active); in experiment [4] (setting [8]) it was 100% (active); in experiment [4] (at 50.0 µM) it was 99.5% (active). Also, the growth inhibition in experiment [5] (setting [7]) is 99% (active); in experiment [5] (setting [8]), 99% (active); in experiment [5] (at 50.0 µM) it was 99.7% (active); in experiment [6] (setting [7]) it was 99% (active); in experiment [6] (setting [8]) it was 100% (active); in experiment [6] (at 50.0 µM), 99.7% (active).
`Cc1ccc(S(=O)(=O)NC(Cc2ccccc2)C(=O)CCl)cc1` (stereo not given): the growth inhibition was 61% in experiment [1] (setting [7]); 99% (active) in experiment [1] (setting [8]); 89.9% (active) in experiment [1] (at 50.0 µM); 66% in experiment [2] (setting [7]); 99% (active) in experiment [2] (setting [8]); 92.8% (active) in experiment [2] (at 50.0 µM). For the same compound, the growth inhibition is 74% (active) in experiment [3] (setting [7]); 98% (active) in experiment [3] (setting [8]); 88.8% (active) in experiment [3] (at 50.0 µM); 44% in experiment [4] (setting [7]); 88% (active) in experiment [4] (setting [8]); 84.8% (active) in experiment [4] (at 50.0 µM). Besides, the growth inhibition in experiment [5] (setting [7]) was 79% (active); in experiment [5] (setting [8]) it was 99% (active); in experiment [5] (at 50.0 µM), 84.5% (active); in experiment [6] (setting [7]), 86% (active); in experiment [6] (setting [8]), 98% (active); in experiment [6] (at 50.0 µM), 84.7% (active).
Take `CC(=O)NS(=O)(=O)c1ccc(N=Cc2cc(Cl)cc(Cl)c2O)cc1`: the growth inhibition in experiment [1] (setting [7]) was 25%; in experiment [1] (setting [8]), 98% (active); in experiment [1] (at 50.0 µM), 83% (active); in experiment [2] (setting [7]), 19%; in experiment [2] (setting [8]), 99% (active); in experiment [2] (at 50.0 µM) it was 92.1% (active). Moreover, the growth inhibition in experiment [3] (setting [7]) was 13%; in experiment [3] (setting [8]) it was 79% (active); in experiment [3] (at 50.0 µM), 44.5%; in experiment [4] (setting [7]), 46%; in experiment [4] (setting [8]) it was 98% (active); in experiment [4] (at 50.0 µM), 87.8% (active). Also, the growth inhibition was 44% in experiment [5] (setting [7]); 99% (active) in experiment [5] (setting [8]); 90.7% (active) in experiment [5] (at 50.0 µM); 67% in experiment [6] (setting [7]); 99% (active) in experiment [6] (setting [8]); 88% (active) in experiment [6] (at 50.0 µM).
